The test system of one assay is Staphylococcus aureus. The following applies: Concentration 32 ug.mL-1; ASSAY_TEST Inhibition of Bacterial Growth; detection method Absorption (OD600); MEDIA CAMHB; plate type 384well; NBS; CORNING #3640; time 18 hr.
For the next assay, the system named is Escherichia coli. Conditions: Concentration 32 ug.mL-1; ASSAY_TEST Inhibition of Bacterial Growth; detection method Absorption (OD600); MEDIA CAMHB; plate type 384well; NBS; CORNING #3640; time 18 hr.

Molecules are shown by their SMILES. Measured potencies and affinities stand elsewhere.

Broadly, the Inhibition is the drop in the measured response relative to a control, in per cent.

For `O=C(/C=C/c1c[nH]c2ccc(O)cc12)c1cc(O)ccc1O`, the Inhibition in the assay with Staphylococcus aureus is listed as 20.75%; in the assay on Escherichia coli, -12.64%.
Regarding `COc1ccc(OC)c(CC(=O)Nc2cc(OC)ccc2OC)c1`, the Inhibition in the assay with Staphylococcus aureus is 27.17%; in the assay with Escherichia coli, -12.93%.
`O=C(Cc1cc(O)ccc1O)Nc1cc(O)ccc1O`: the Inhibition in the assay with Staphylococcus aureus is 22.67%; in the assay on Escherichia coli it was -14.95%.
Take `COc1ccc(OC)c(NC(=O)Nc2ccc(OC)cc2OC)c1`: the Inhibition was 5.98% with Staphylococcus aureus and -17.47% with Escherichia coli.
For `Oc1ccc(O)c(-c2cn(-c3ccc(O)c(O)c3)nn2)c1` the same measures were 34.68% and -12.66%.
Regarding `COc1ccc(OC)c(CC(=O)Nc2ccc(OC)cc2OC)c1`, the Inhibition was 26.56% with Staphylococcus aureus and -12.34% in the assay on Escherichia coli.
Take `O=C(Cc1cc(O)ccc1O)Nc1ccc(O)cc1`: the results for the Inhibition in the assay with Staphylococcus aureus and with Escherichia coli were 29.77% and -10.96%, respectively.
Consider `COc1ccc(OC)c(-c2cn(-c3ccc(OC)c(OC)c3)nn2)c1`, for which the Inhibition in the assay with Staphylococcus aureus is listed as -11.96%; in the assay on Escherichia coli, -27.73%.
Take `O=C(Nc1ccc(O)cc1O)Nc1cc(O)ccc1O`: the Inhibition with Staphylococcus aureus is 10.74%; with Escherichia coli, -13.5%.
For `COc1ccc(C(=O)/C=C/c2ccc(OC)cc2OC)cc1`, in that order: 6.51% and -22.4%.
For `COc1ccc(CN2C(=O)C(C)C2(Cc2cn(C(=O)OC(C)(C)C)c3ccccc23)C(=O)OC(C)(C)C)cc1` (configuration not stated) the same measures were 27.02% and -6.98%.
For `COc1ccc(OC)c(C(=O)/C=C/c2ccccc2O)c1`, in that order: 11.52% and -22.92%.
Regarding `O=C(Cc1cc(O)ccc1O)Nc1ccc(O)cc1O`, the Inhibition in the assay with Staphylococcus aureus is 17.97%; in the assay on Escherichia coli it was -13.2%.
In the case of `O=C(OCc1ccccc1)N1C(=O)C(c2ccccc2NC(=O)C(F)(F)F)=C(O)C1Cc1ccccc1` (configuration not stated), the Inhibition in the assay with Staphylococcus aureus is 36.54%; in the assay with Escherichia coli it was -6.54%.
On to `COC(=O)c1c(C(Cc2ccccc2)NC(=O)OCc2ccccc2)[nH]c2ccccc12` (configuration not stated), for which the Inhibition is 22.9% with Staphylococcus aureus and -13.62% in the assay on Escherichia coli.
For `COc1ccc(OC)c(C(=O)/C=C/c2c[nH]c3ccc(OC)cc23)c1`, the Inhibition with Staphylococcus aureus was 20.69%; in the assay on Escherichia coli, -14.33%.
Take `COc1ccc(OC)c(C(=O)CCc2ccc(O)cc2)c1`: the Inhibition is 16.63% in the assay with Staphylococcus aureus and -22.53% in the assay with Escherichia coli.
As to `O=C(/C=C/c1ccccc1O)c1cc(O)c(O)cc1O`, the Inhibition with Staphylococcus aureus was 26.82%; in the assay on Escherichia coli it was -8.37%.
Regarding `COC(=O)C1(Cc2ccc(OCc3c(Cl)cccc3Cl)cc2)C(C)C(=O)N1Cc1ccc(OC)cc1` (configuration not stated), the figures for the Inhibition in the assay with Staphylococcus aureus and in the assay on Escherichia coli were 19.17% and -12.56%, respectively.
For `CC1C(=O)N(Cc2ccc(OCCN3CCOCC3)cc2)C1(Cc1ccccc1)C(=O)O` (configuration not stated), the results for the Inhibition in the assay with Staphylococcus aureus and in the assay on Escherichia coli were 11.78% and -10.5%, respectively.
Take `O=C(CCc1ccc(O)cc1O)c1cc(O)ccc1O`: the Inhibition in the assay on Staphylococcus aureus was 23.73%; with Escherichia coli it was -20.02%.
For `COc1ccc(OC)c(C(=O)CCc2ccccc2O)c1`, in that order: 15.3% and -20.89%.
For `Oc1ccc(-n2cc(-c3cc(O)ccc3O)nn2)cc1` the same measures were 19.08% and -16.85%.
`COc1ccc(NC(=O)Cc2cc(OC)ccc2OC)cc1`: the results for the Inhibition with Staphylococcus aureus and with Escherichia coli were 31.14% and -11.77%, respectively.
On to `COc1ccc(OC)c(C(=O)/C=C/c2ccc(O)cc2)c1`, for which the Inhibition with Staphylococcus aureus is given as 10.84%; in the assay on Escherichia coli it was -21.08%.
As for `COc1ccccc1/C=C/C(=O)c1cc(OC)c(OC)cc1OC`, the Inhibition is given as 26.72% in the assay on Staphylococcus aureus and -13.16% in the assay on Escherichia coli.

Source of the values: ChEMBL document CHEMBL4513136, “CO-ADD screening of CSIC (Spain) compounds”.
